Reference: article PMC11574364

Tests used:
Assay in all cases: protein domain microarray probed with biotinylated miRNA; Domain array: 20 mM Tris-HCl pH 7.4, 200 mM KCl, 0.2 mM EDTA, 0.05% NP40, 2 ug/ul heparin, overnight 4 C. ORF array: PBS pH 7.0 with RNase inhibitor, 100 ng RNA; high values mean tight binding
Conditions in all cases: ssRNA
hnRNP K(3) = hnRNP K(3) (Homo sapiens, UniProt P61978)
RBM35A = target: T1, RBM35A (Homo sapiens, UniProt Q6NXG1)
T1 sequence: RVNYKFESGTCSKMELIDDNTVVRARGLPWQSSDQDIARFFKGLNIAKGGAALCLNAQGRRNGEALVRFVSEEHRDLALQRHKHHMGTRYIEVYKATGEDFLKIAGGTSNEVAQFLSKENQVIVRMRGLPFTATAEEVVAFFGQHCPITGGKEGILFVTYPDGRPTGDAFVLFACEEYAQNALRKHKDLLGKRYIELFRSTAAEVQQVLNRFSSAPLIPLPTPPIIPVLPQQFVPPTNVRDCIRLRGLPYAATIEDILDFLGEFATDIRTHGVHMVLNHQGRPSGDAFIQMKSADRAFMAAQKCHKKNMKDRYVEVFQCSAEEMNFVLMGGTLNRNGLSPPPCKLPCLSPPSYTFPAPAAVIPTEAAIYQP

RKHD2(1-2) = target: T2, RKHD2(1-2) (Homo sapiens, UniProt Q5U5Q3)
T2 sequence: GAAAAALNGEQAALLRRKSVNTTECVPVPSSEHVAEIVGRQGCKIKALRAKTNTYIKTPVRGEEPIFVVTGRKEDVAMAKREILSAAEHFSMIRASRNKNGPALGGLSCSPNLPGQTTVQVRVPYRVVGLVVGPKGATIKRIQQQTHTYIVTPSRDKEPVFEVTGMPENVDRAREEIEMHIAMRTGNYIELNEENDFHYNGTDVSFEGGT

RBM35B = target: T3, RBM35B (Homo sapiens, UniProt Q9H6T0)
T3 sequence: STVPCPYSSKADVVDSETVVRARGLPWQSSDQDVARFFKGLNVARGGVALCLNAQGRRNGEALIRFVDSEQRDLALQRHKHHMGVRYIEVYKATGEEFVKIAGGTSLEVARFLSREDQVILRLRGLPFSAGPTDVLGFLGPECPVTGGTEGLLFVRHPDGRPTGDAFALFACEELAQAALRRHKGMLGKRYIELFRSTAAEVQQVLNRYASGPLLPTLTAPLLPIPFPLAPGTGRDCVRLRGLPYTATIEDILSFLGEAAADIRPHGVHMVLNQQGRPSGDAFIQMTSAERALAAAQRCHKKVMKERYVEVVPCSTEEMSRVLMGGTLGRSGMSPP

TAF15 = TAF15 (Homo sapiens, UniProt Q92804)
RBM6 = target: T4, RBM6 (Homo sapiens, UniProt P78332)
T4 sequence: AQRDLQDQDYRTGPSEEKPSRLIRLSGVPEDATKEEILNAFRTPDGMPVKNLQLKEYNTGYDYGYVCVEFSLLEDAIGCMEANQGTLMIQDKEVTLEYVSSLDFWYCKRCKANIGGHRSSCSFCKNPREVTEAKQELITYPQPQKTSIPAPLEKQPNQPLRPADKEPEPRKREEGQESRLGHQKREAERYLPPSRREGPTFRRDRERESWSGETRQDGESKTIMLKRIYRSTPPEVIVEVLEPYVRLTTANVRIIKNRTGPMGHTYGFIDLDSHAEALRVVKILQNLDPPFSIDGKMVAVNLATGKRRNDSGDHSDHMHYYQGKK

RBM23 = target: T5, RBM23 (Homo sapiens, UniProt Q86U06)
T5 sequence: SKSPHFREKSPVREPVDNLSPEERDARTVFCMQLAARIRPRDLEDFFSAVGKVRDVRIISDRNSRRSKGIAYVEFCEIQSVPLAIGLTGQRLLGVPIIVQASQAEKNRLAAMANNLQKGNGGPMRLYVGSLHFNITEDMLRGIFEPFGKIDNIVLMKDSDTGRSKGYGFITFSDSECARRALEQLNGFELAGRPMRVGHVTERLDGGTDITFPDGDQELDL

KHDRBS2 = target: T6, KHDRBS2 (Homo sapiens, UniProt Q5VWX1)
T6 sequence: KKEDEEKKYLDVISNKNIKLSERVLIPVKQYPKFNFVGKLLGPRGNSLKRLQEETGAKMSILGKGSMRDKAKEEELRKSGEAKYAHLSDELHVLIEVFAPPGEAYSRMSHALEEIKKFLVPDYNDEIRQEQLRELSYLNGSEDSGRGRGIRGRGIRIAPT

RBM12B(1-3) = target: T7, RBM12B(1-3) (Homo sapiens, UniProt Q8IXT5)
T7 sequence: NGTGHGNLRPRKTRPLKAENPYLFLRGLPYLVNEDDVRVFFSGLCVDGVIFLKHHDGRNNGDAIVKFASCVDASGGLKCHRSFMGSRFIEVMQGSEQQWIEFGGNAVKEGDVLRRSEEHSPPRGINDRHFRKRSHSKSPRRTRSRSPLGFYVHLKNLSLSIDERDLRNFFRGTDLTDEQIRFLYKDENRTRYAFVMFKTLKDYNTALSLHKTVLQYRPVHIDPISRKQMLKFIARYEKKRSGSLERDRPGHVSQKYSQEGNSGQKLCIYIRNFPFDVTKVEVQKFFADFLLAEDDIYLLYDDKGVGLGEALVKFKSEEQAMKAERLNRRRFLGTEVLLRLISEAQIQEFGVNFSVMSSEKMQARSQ

RED1(2)/ADARB1 = RED1(2)/ADARB1 (Homo sapiens, UniProt P78563)
FBP3(1-4) = FBP3(1-4) (Homo sapiens, UniProt Q96I24)
IGF2BP3(3-4) = IGF2BP3(3-4) (Homo sapiens, UniProt O00425)
DGCR8 = target: T8, DGCR8 (Homo sapiens, UniProt Q8WYQ5)
T8 sequence: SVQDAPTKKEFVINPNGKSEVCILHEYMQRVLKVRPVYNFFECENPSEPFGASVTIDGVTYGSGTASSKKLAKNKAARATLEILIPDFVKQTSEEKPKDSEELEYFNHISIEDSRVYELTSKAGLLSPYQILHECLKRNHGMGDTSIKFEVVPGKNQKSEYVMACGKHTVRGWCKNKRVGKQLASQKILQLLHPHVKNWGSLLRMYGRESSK

QKI = target: T9, QKI (Homo sapiens, UniProt Q96PU8)
T9 sequence: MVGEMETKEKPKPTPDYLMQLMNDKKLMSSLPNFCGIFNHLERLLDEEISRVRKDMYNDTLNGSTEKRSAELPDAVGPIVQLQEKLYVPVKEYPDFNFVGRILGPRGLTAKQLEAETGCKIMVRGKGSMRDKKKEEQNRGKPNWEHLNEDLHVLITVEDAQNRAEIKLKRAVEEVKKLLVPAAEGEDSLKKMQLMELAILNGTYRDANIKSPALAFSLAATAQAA

ADARB2(2) = target: T10, ADARB2(2) (Homo sapiens, UniProt Q9NS39)
T10 sequence: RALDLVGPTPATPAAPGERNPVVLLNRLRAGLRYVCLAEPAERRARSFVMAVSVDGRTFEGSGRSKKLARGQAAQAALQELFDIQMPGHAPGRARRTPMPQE

Sequence of hnRNP K(3) (P61978 369-463): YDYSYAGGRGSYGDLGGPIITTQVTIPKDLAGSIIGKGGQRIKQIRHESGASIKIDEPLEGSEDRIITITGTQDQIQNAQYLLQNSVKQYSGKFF
Sequence of TAF15 (Q92804 215-340): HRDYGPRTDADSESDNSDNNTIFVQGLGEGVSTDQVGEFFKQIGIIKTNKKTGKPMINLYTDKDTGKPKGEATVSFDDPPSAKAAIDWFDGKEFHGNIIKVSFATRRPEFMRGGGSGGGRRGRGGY
Sequence of FBP3(1-4) (Q96I24 57-441): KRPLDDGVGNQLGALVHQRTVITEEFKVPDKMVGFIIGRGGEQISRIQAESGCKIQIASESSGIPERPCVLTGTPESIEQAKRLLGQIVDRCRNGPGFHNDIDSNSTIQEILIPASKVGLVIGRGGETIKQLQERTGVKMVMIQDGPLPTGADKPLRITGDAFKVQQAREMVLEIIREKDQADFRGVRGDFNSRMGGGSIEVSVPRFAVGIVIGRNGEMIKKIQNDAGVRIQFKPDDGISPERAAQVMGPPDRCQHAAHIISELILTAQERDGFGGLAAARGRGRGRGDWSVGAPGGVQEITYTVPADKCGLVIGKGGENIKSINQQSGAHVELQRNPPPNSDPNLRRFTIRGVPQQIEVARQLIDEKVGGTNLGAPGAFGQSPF
Sequence of IGF2BP3(3-4) (O00425 387-579): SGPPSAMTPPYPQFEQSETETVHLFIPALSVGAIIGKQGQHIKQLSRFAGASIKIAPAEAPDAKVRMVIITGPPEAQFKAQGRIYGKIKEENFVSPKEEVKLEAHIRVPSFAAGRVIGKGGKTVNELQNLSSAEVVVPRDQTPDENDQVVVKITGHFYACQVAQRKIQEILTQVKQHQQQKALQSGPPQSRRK

| Sequence | binding signal (hnRNP K(3)) [fluorescence intensity] | binding signal (RBM35A) [fluorescence intensity] | binding signal (RKHD2(1-2)) [fluorescence intensity] | binding signal (RBM35B) [fluorescence intensity] | binding signal (TAF15) [fluorescence intensity] | binding signal (RBM6) [fluorescence intensity] | binding signal (RBM23) [fluorescence intensity] | binding signal (KHDRBS2) [fluorescence intensity] | binding signal (RBM12B(1-3)) [fluorescence intensity] | binding signal (RED1(2)/ADARB1) [fluorescence intensity] | binding signal (FBP3(1-4)) [fluorescence intensity] | binding signal (IGF2BP3(3-4)) [fluorescence intensity] | binding signal (DGCR8) [fluorescence intensity] | binding signal (QKI) [fluorescence intensity] | binding signal (ADARB2(2)) [fluorescence intensity] |
| --- | --- | --- | --- | --- | --- | --- | --- | --- | --- | --- | --- | --- | --- | --- | --- |
| UGAGGUAGUAGGUUGUAUAGUU | 52.1 ± 3.1 | 521 ± 7.45 | 509.4 ± 2.09 | 31.4 ± 1.56 | 54.7 ± 13.8 | 20.3 ± 1.75 | 162.15 ± 0.134 | 388 ± 52.1 | 44.5 ± 1.46 | 25 ± 0.453 | 38 ± 4.14 | 29.1 ± 0.552 | 38.6 ± 3.32 | 20.4 ± 2.35 |  |
| AGAGGUAGUAGGUUGCAUAGUU | 181 ± 4.45 | 2590 ± 119 | 874 ± 10.7 | 170 ± 4.31 | 299 ± 23.1 | 491 ± 28 | 644 ± 79.1 | 1300 ± 14.4 | 274 ± 48.6 | 73.3 ± 1.94 | 63.6 ± 6.09 | 64.5 ± 3.37 | 130 ± 1.15 | 33.1 ± 1.25 | 23.8 ± 11.5 |
| UAGCUUAUCAGACUGAUGUUGA | 79.6 ± 1.76 | 26.4 ± 2.09 | 234 ± 5.59 |  |  |  | 26.5 ± 5.48 | 463 ± 19.2 |  |  |  |  |  |  |  |
| CAGUGCAAUGAUGAAAGGGCAU | 294 ± 10.8 | 1310 ± 17.7 | 486 ± 53.7 | 135 ± 1.71 | 104 ± 15.9 | 107 ± 6.4 | 199 ± 29.6 | 1440 ± 198 | 194 ± 28.6 | 68.1 ± 3.97 | 52.55 ± 0.495 | 53.6 ± 2.39 | 102 ± 2.74 | 37.7 ± 8.53 | 32.5 ± 3.78 |
| UGAGGUAGUAGGUUGUGUGGUU | 291 ± 3.08 | 1439 ± 11.1 | 680.7 ± 1.67 | 287 ± 29.8 | 662 ± 122 | 453 ± 28.5 | 678.5 ± 0.919 | 1190 ± 18.7 | 329 ± 27.9 | 143.2 ± 0.375 | 107 ± 3.19 | 169 ± 5.85 | 212.8 ± 0.537 | 66.4 ± 1.27 | 85.94 ± 0.24 |
| UGAGGUAGUAGGUUGUAUGGUU | 199 ± 15.1 | 1320 ± 26.9 | 733 ± 12 | 193.1 ± 0.566 | 588 ± 28.9 | 550 ± 31 | 843 ± 102 | 842 ± 171 | 324 ± 46.5 | 87.6 ± 3.8 | 77.1 ± 5.85 | 96.125 ± 0.0778 | 110 ± 8.32 | 33.2 ± 5.98 | 59.45 ± 0.594 |
